Assay outcomes from PubChem BioAssay.
MEKK2 WT-MEK5 – raises or lowers MEK5 binding to wildtype human MEKK2 PB1 domain; Q9Y2U5; bead flow cytometry, Alexa488-MEK5 binding to MEKK2 WT; actives lie on both sides; binding response (% of control), % at 10 µM; 290,000 compounds, 1.1% hits; AID 1531; in the data active = binding response below about 67% or above about 130%
SKN-1 inh – C. elegans SKN-1 inhibition; C. elegans VP596 Pgst-4::GFP/RFP ratio, acrylamide-induced, 24 h; inhibition, % at 21.8 µM; 360,000 compounds, 0.49% hits;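 active = interference check ratio from 0.5 to 1.5 plus GFP to RFP signal ratio inhibition reaching or exceeding a fixed threshold, cut at about 30% in these data, passing the limit was not always enough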
MEKK2mut PB1 HTS – signal of MEK5 binding to mutant human MEKK2 PB1 domain; percent response, % at 10 µM; 290,000 compounds, 0.35% hits; bead flow cytometry, Alexa488-MEK5 binding to MEKK2 mutant; in the data active = percent response above about 24%, passing the limit was not always enough
MEKK3 PB1 HTS – modulators (inhibitors or enhancers) of MEK5 binding to human MEKK3 PB1 domain; Q99759; bead-based flow cytometry, Alexa488-MEK5 binding to MEKK3; actives lie on both sides; 0 = blocked by unlabeled MEK5, 100 = vehicle; binding response (% of control), % at 10 µM; 290,000 compounds, 1.4% hits; AID 1529;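 active = binding response more than 3 SD above or below the average of its plate-row segment, actives on both sides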;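 also: Alexa488 bead fluorescence after subtracting the streptavidin-only scavenger bead signal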
NRP1-CendR mod – alters CendR peptide binding to human NRP-1 | O14786 | FAM-RPARPAR peptide binding to NRP-1, fluorescence polarization | inhibition, % at 25 µM | 360,000 compounds, 0.85% hits;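 active = inhibition or corrected inhibition above about 18%, plus a signal ratio from 0.5 to 1.5, limit read from the data, passing the limit was not always enough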
Target sequence (O14786 whole entry, looked up): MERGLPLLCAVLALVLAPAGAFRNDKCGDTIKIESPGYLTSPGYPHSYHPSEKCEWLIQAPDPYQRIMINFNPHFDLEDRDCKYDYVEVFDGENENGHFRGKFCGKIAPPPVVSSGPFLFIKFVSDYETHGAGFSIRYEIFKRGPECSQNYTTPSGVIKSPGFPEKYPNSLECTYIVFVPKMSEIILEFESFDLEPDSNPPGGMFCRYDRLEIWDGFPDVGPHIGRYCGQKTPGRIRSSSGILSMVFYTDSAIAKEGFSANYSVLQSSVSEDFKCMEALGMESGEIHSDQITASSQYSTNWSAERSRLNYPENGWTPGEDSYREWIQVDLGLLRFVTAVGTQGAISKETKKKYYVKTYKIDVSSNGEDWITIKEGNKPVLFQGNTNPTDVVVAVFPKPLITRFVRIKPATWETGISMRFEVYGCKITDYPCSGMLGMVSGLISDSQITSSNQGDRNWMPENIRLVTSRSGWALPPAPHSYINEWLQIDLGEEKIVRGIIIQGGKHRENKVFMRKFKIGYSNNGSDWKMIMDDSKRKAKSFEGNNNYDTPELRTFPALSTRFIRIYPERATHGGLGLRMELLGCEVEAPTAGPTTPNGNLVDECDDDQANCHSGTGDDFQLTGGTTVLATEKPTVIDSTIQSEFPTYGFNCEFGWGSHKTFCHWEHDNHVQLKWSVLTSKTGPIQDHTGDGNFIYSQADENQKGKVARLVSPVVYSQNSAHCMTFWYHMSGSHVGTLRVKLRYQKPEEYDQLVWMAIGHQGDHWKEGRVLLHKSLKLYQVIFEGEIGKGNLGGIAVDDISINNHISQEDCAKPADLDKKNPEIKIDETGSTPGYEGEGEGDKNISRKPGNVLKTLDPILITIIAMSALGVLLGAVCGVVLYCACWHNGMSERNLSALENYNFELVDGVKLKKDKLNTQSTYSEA
MEKK2wt confirm – raises or lowers MEK5 binding to wildtype human MEKK2, retest. binding response (% of control), % at 10 µM. AID 1892. bead flow cytometry, Alexa488-MEK5 binding to MEKK2 WT; actives lie on both sides. 5,900 compounds, 2.4% hits. shares compounds with MEKK3 PB1 HTS; in the data active = binding response below about 16% or above about 210%; inactive = in between
MEKK2mut-MEK5 – signal of MEK5 binding to mutant human MEKK2, retest; percent response, % at 10 µM; 5,900 compounds, 2% hits; bead flow cytometry, Alexa488-MEK5 binding to MEKK2 mutant; shares compounds with MEKK3 PB1 HTS; in the data active = percent response mostly above about 71%, no sharp cut-off; inactive = mostly below about 38%;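 also: higher means compound restores mutant binding toward wildtype level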
MEKK3-MEK5 inh – MEKK3-MEK5 PB1 inhibition, single concentration confirmation | binding response (% of control), % at 10 µM | shares compounds with MEKK3 PB1 HTS | bead flow cytometry, Alexa488-MEK5 binding to MEKK3; stronger effect = lower value | 5,900 compounds, 1.8% hits;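 active = binding response below 72% of control, or above a set upper limit, though filed actives all read lower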;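 also: 100% = DMSO only wells and 0% = binding blocked by excess unlabeled MEK5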
Numbers without * were called inactive; . = no result given; [ ] = another dose, or the depositor's remark. In the library only some 3.2% were active in any assay of this set; here they are far more common.

SMILES	MEKK2 WT-MEK5	SKN-1 inh	MEKK2mut PB1 HTS	MEKK3 PB1 HTS	NRP1-CendR mod	MEKK2wt confirm	MEKK2mut-MEK5	MEKK3-MEK5 inh
CCOC1=C2CN(S(=O)(=O)c3ccc(C)cc3)[C@@H](c3ccc(CC)cc3)C[C@H]2[C@H]2C(=O)N(c3ccccc3)C(=O)[C@H]2C1	.	10	.	.	-16	.	.	.
CCCCC(=O)OCc1c(-c2cccc(OC)c2)ncc2ccccc12	.	10	.	.	-16	.	.	.
OC[C@@H]1CN(Cc2ccc3c(c2)OCO3)C[C@H](n2cnc3c(NCc4ccc(F)cc4)ncnc32)O1	.	10	.	.	-4	.	.	.
Cn1c2ccccc2c(=O)c2ccc(C#CC3(O)CCCCC3)cc21	99	17	-2	101	-9	.	.	.
CC(C)(C)c1ccccc1OCCOCCN1CCCCCC1	164*	-17	37	106	4	138	17	107
COC(=O)c1ccc(C)c(-n2c(C)cc(C=O)c2C)c1	112	1	0	150*	7	97	1	95
Cc1ncc(CO)c(/C=N/NC(=O)c2ccccc2Br)c1O	5.0*[inhibitor]	8	2	99	-1	101	2	105
COc1ccc(-c2cc(C(=O)OCC(=O)c3ccc(C)c([N+](=O)[O-])c3)c3ccccc3n2)cc1	103	5	0	130*	-16	94	-3	97
COCCN1C(=O)/C(=C/c2ccc(N3CCCC3)cc2)SC1=S	59*[inhibitor]	49	-22	87	134	50	-32	88
COc1ccccc1CCc1nnc(CCC(=O)NC(C)Cc2cccc(C)n2)o1 (stereo not drawn)	104	-3	2	101	2	.	.	.
O=C(NCCCN1CCOCC1)c1cccc(S(=O)(=O)N2CCc3ccccc32)c1	.	-2	.	.	5	.	.	.
CC1CC(C)CN(C(=O)c2ccncc2)C1 (stereo not drawn)	95	32	4	97	14	.	.	.
Cn1c(CC(=O)Nc2ccccc2)c(Sc2ccccc2)c2ccccc21	121	10	2	139*	6	108	-6	104
CSCCNC(=O)Nc1c(-c2c(Cl)cccc2Cl)noc1C	86	6	-26	67*[inhibitor]	12	102	4	102
C=CCC(C(=O)Oc1c(C(C)(C)C)cc(C)cc1C(C)(C)C)c1ccccc1 (stereo not drawn)	.	-5	.	.	9	.	.	.
Cc1cccc(C)c1NC(=O)c1cc(S(=O)(=O)N2CCC3(CC2)OCCO3)ccc1F	.	-5	.	.	-6	.	.	.
Cn1nc(C(=O)NCC(=O)Nc2ccc(F)c(F)c2)ccc1=O	.	8	.	.	3	.	.	.
N#CC(C#N)=Cc1cc2ccccc2nc1N1CCOCC1	103	6	0	135*	-12	102	5	104
O=C(N/N=C/c1ccc([N+](=O)[O-])o1)c1cn(-c2ccccc2)nc1-c1ccccc1	104	11	0	139*	-20	102	9	108
N#CCCN(C(=O)Nc1ccc(Cl)cc1)c1ccccc1	111	-8	10	110	-3	.	.	.
Cc1cc(O)cc(O)c1-c1onc(C(F)(F)F)c1-c1cscn1	100	5	3	107	11	.	.	.
Cc1c(OCC(=O)NCc2ccccn2)ccc2c3c(c(=O)oc12)CCCC3	100	-3	1	101	-4	.	.	.
Cc1ccc(NC(NC(=O)c2ccccc2[N+](=O)[O-])C(Cl)(Cl)Cl)cc1 (stereo not drawn)	109	6	0	133*	-10	98	3	99
O=[N+]([O-])c1cccc(S(=O)(=O)N2CCCC2)c1	.	6	90*	15*[inhibitor]	-22	95	-2	95
COC(=O)CCCCCCCCC(O)C[N+]1(C)CCOCC1 (stereo not drawn)	27*[inhibitor]	19	-47	22*[inhibitor]	11	92	-5	96
SMILES	MEKK2 WT-MEK5	SKN-1 inh	MEKK2mut PB1 HTS	MEKK3 PB1 HTS	NRP1-CendR mod	MEKK2wt confirm	MEKK2mut-MEK5	MEKK3-MEK5 inh
CCn1c(SCC(=O)NCc2ccc3c(c2)OCO3)nnc1-c1cccs1	99	-13	6	101	-1	.	.	.
Cc1nnc(SCC(=O)Nc2cccc(S(N)(=O)=O)c2)n1-c1ccccc1	102	12	2	105	8	.	.	.
CC1CCN(C(=O)COC(=O)CCc2c[nH]c3ccccc23)CC1	65	14	-14	50*[inhibitor]	2	106	5	106
C/C(N)=C(/C#N)C(=O)COC(=O)c1ccncc1	113	19	6	135*	0	104	2	104
CC(C)CC(=O)/C(=C/c1ccc(N(C)C)cc1)n1cncn1	37*[inhibitor]	8	-9	69*[inhibitor]	-24	104	0	102
COc1ccc(CCCNC(=O)C2Cc3c(-c4cccc(C(C)=O)c4)ccnc3O2)cc1 (stereo not drawn)	.	-6	.	.	-2	.	.	.
CC(=O)Nc1cc[n+](C(C)C(=O)c2ccc(Cl)cc2)cc1 (stereo not drawn)	54	-2	-14	41*[inhibitor]	0	103	0	100
Cc1ccc(C2(C)NC(=O)N(CC(=O)NCCN3C(=O)S/C(=C\c4cccnc4)C3=O)C2=O)cc1 (stereo not drawn)	.	-21	.	.	2	.	.	.
COc1cc(OC)c(OC)cc1CCC(C)NCCC(c1ccccc1)c1ccccc1 (stereo not drawn)	166*	13	18	111	1	120	6	99
COc1ccc(NC(=S)NNC(=O)C2CC2c2ccc(C)cc2)cc1 (stereo not drawn)	85	3	-4	87	1	.	.	.
CCOc1cccc(OCCOCCOc2ccccc2C(C)=O)c1	111	6	2	193*	-9	95	4	100
COc1ccc(CCNC(=S)Nc2ccc(OC)cc2)cc1	102	15	0	126	-4	.	.	.
COc1ccc(CN2CCN(C(c3ccc(F)cc3)c3ccc(F)cc3)CC2)c(OC)c1OC	183*	-5	15	114	-2	138	34	105
Cc1cccc2cc(/C=N/Nc3ccc(C(=O)O)cc3)c(Cl)nc12	67	1	-37	66*[inhibitor]	-29	74	-13	79
CN1CCN(c2nc3cc(C(F)(F)F)ccc3n3cccc23)CC1	140*	4	4	103	9	135	19	109
CCCCN(CCCC)S(=O)(=O)c1ccc(NC(=O)Cc2cccs2)cc1	143*	-1	15	112	-16	104	-8	104
CC[C@]12c3[nH]c4cc(-c5ccco5)ccc4c3CCN1C(=O)[C@@H](CC(=O)NCc1cccc(C(F)(F)F)c1)C[C@@H]2C(=O)N1CCN(C(=O)c2ccco2)CC1	.	15	.	.	-24	.	.	.
O=C(COc1cccc(C(F)(F)F)c1)Nc1cccc(S(=O)(=O)NC2=NCCCCC2)c1	.	22	.	.	12	.	.	.
